# The whole screen tested about 5,500 compounds, of which about 2,000 (36%) were called active. Another 18% or so got no clear call; they are omitted. This is one part of the list. A number with no mark means an inactive call. No stated cut-off is given here; in the data, active means normalized growth mostly below about 0.91 (no sharp cut-off); inconclusive means no clear call, values can overlap the other calls; inactive means mostly above about 0.92.
# Assay: chemical genetic growth profiling, strain panel (AID 1159580);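 further: tested at 20 µM; growth read once vehicle control cultures reached saturation at 30 °C; 1 = growth at the plate median or of vehicle wells; lower values mean less growth of the strain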
# Details: growth OD
compound,measurement,setting,value
CC1CCCC(C)N1NC(=O)c1ccc(Cl)c(S(N)(=O)=O)c1 (stereo unspecified),normalized growth,"S. cerevisiae deletion strains, locus YKL009W, strain mrt4, active compounds read low",0.973
same,normalized growth,"S. cerevisiae deletion strains, locus YKL068W, active compounds read low",0.992
same,normalized growth,"S. cerevisiae deletion strains, locus YKL085W, strain MDH1 (second series), active compounds read low",0.987
same,normalized growth,"S. cerevisiae deletion strains, locus YKL085W, strain MDH1, active compounds read low",0.987
same,normalized growth,"S. cerevisiae deletion strains, locus YKL160W, strain elf1, active compounds read low",0.995
same,normalized growth,"S. cerevisiae deletion strains, locus YKL190W, strain CNB1, active compounds read low",0.99
same,normalized growth,"S. cerevisiae deletion strains, locus YKR001C, strain vps1, active compounds read low",1
same,normalized growth,"S. cerevisiae deletion strains, locus YKR026C, strain gcn3, active compounds read low",0.999
same,normalized growth,"S. cerevisiae deletion strains, locus YKR091W, strain srl3, active compounds read low",1.02
same,normalized growth,"S. cerevisiae deletion strains, locus YLL001W, strain dnm1, active compounds read low",1.01
same,normalized growth,"S. cerevisiae deletion strains, locus YLL026W, active compounds read low",1.02
same,normalized growth,"S. cerevisiae deletion strains, locus YLL041C, strain sdh2, active compounds read low",0.998
same,normalized growth,"S. cerevisiae deletion strains, locus YLR027C, strain aat2, active compounds read low",1.03
same,normalized growth,"S. cerevisiae deletion strains, locus YLR039C, strain RIC1, active compounds read low",0.989
same,normalized growth,"S. cerevisiae deletion strains, locus YLR058C, strain SHM2, active compounds read low",0.99
same,normalized growth,"S. cerevisiae deletion strains, locus YLR102C, strain apc9, active compounds read low",0.996
same,normalized growth,"S. cerevisiae deletion strains, locus YLR113W, strain HOG1, active compounds read low",0.993
same,normalized growth,"S. cerevisiae deletion strains, locus YLR221C, strain rsa3, active compounds read low",1.04
same,normalized growth,"S. cerevisiae deletion strains, locus YLR258W, strain gsy2, active compounds read low",0.998
same,normalized growth,"S. cerevisiae deletion strains, locus YLR262C, strain YPT6 (second series), active compounds read low",1.01
same,normalized growth,"S. cerevisiae deletion strains, locus YLR262C, strain YPT6, active compounds read low",0.997
same,normalized growth,"S. cerevisiae deletion strains, locus YLR268W, strain sec22, active compounds read low",0.933
same,normalized growth,"S. cerevisiae deletion strains, locus YLR320W, strain mms22, active compounds read low",1.02
same,normalized growth,"S. cerevisiae deletion strains, locus YLR330W, strain CHS5, active compounds read low",0.989
same,normalized growth,"S. cerevisiae deletion strains, locus YLR342W, strain FKS1 (second series), active compounds read low",1.06
same,normalized growth,"S. cerevisiae deletion strains, locus YLR342W, strain FKS1, active compounds read low",1.01
same,normalized growth,"S. cerevisiae deletion strains, locus YLR357W, strain rsc2, active compounds read low",1.05
same,normalized growth,"S. cerevisiae deletion strains, locus YLR370C, strain arc18, active compounds read low",1.01
same,normalized growth,"S. cerevisiae deletion strains, locus YLR371W, strain rom2, active compounds read low",1
same,normalized growth,"S. cerevisiae deletion strains, locus YLR384C, strain iki3, active compounds read low",1.01
same,normalized growth,"S. cerevisiae deletion strains, locus YLR418C, strain cdc73, active compounds read low",1.01
same,normalized growth,"S. cerevisiae deletion strains, locus YML016C, strain PPZ1, active compounds read low",0.991
same,normalized growth,"S. cerevisiae deletion strains, locus YML032C, strain rad52, active compounds read low",0.975
same,normalized growth,"S. cerevisiae deletion strains, locus YML120C, strain ndi1, active compounds read low",1.01
same,normalized growth,"S. cerevisiae deletion strains, locus YML124C, strain tub3, active compounds read low",0.988
same,normalized growth,"S. cerevisiae deletion strains, locus YMR058W, strain fet3, active compounds read low",1.03
same,normalized growth,"S. cerevisiae deletion strains, locus YMR078C, strain ctf18, active compounds read low",1.01
same,normalized growth,"S. cerevisiae deletion strains, locus YMR125W, strain sto1, active compounds read low",1.01
same,normalized growth,"S. cerevisiae deletion strains, locus YMR129W, active compounds read low",1.02
same,normalized growth,"S. cerevisiae deletion strains, locus YMR205C, strain PFK2, active compounds read low",0.992
same,normalized growth,"S. cerevisiae deletion strains, locus YMR223W, strain ubp8, active compounds read low",1.03
same,normalized growth,"S. cerevisiae deletion strains, locus YMR231W, strain pep5, active compounds read low",1.02
same,normalized growth,"S. cerevisiae deletion strains, locus YMR263W, strain SAP30, active compounds read low",0.982
same,normalized growth,"S. cerevisiae deletion strains, locus YMR307W, strain GAS1, active compounds read low",1.09
same,normalized growth,"S. cerevisiae deletion strains, locus YNL067W, strain RPL9B, active compounds read low",0.973
same,normalized growth,"S. cerevisiae deletion strains, locus YNL071W, strain lat1, active compounds read low",1.02
same,normalized growth,"S. cerevisiae deletion strains, locus YNL128W, strain TEP1, active compounds read low",1
same,normalized growth,"S. cerevisiae deletion strains, locus YNL153C, strain GIM3, active compounds read low",0.981
same,normalized growth,"S. cerevisiae deletion strains, locus YNL183C, strain NPR1, active compounds read low",0.952
same,normalized growth,"S. cerevisiae deletion strains, locus YNL209W, strain ssb2, active compounds read low",1
same,normalized growth,"S. cerevisiae deletion strains, locus YNL233W, strain BNI4, active compounds read low",0.977
same,normalized growth,"S. cerevisiae deletion strains, locus YNL248C, strain rpa49, active compounds read low",1.02
same,normalized growth,"S. cerevisiae deletion strains, locus YNL250W, strain rad50, active compounds read low",0.981
same,normalized growth,"S. cerevisiae deletion strains, locus YNL271C, strain bni1, active compounds read low",0.986
same,normalized growth,"S. cerevisiae deletion strains, locus YNL298W, strain CLA4, active compounds read low",0.985
same,normalized growth,"S. cerevisiae deletion strains, locus YNL307C, strain MCK1, active compounds read low",0.98
same,normalized growth,"S. cerevisiae deletion strains, locus YNL322C, strain KRE1 (second series), active compounds read low",1.11 [resistant] (active)
same,normalized growth,"S. cerevisiae deletion strains, locus YNL322C, strain KRE1, active compounds read low",0.99
same,normalized growth,"S. cerevisiae deletion strains, locus YNR049C, strain mso1, active compounds read low",1
same,normalized growth,"S. cerevisiae deletion strains, locus YNR052C, strain pop2, active compounds read low",0.996
same,normalized growth,"S. cerevisiae deletion strains, locus YOL006C, strain TOP1, active compounds read low",0.953
same,normalized growth,"S. cerevisiae deletion strains, locus YOL012C, strain htz1",0.717
same,normalized growth,"S. cerevisiae deletion strains, locus YOL147C, strain pex11, active compounds read low",0.99
same,normalized growth,"S. cerevisiae deletion strains, locus YOR001W, strain rrp6, active compounds read low",1.02
same,normalized growth,"S. cerevisiae deletion strains, locus YOR061W, strain CKA2, active compounds read low",0.999
same,normalized growth,"S. cerevisiae deletion strains, locus YOR069W, strain VPS5, active compounds read low",0.996
same,normalized growth,"S. cerevisiae deletion strains, locus YOR070C, strain gyp1, active compounds read low",1.02
same,normalized growth,"S. cerevisiae deletion strains, locus YOR080W, strain dia2, active compounds read low",1.02
same,normalized growth,"S. cerevisiae deletion strains, locus YOR083W, strain WHI5, active compounds read low",1.01
same,normalized growth,"S. cerevisiae deletion strains, locus YOR106W, strain vam3, active compounds read low",0.988
same,normalized growth,"S. cerevisiae deletion strains, locus YOR136W, strain idh2, active compounds read low",1.01
same,normalized growth,"S. cerevisiae deletion strains, locus YOR144C, strain elg1, active compounds read low",0.994
same,normalized growth,"S. cerevisiae deletion strains, locus YOR184W, strain ser1, active compounds read low",0.989
same,normalized growth,"S. cerevisiae deletion strains, locus YOR231W, strain MKK1, active compounds read low",0.979
same,normalized growth,"S. cerevisiae deletion strains, locus YOR265W, strain rbl2, active compounds read low",1.01
same,normalized growth,"S. cerevisiae deletion strains, locus YOR270C, strain vph1, active compounds read low",1.04
same,normalized growth,"S. cerevisiae deletion strains, locus YOR290C, strain snf2, active compounds read low",1.01
same,normalized growth,"S. cerevisiae deletion strains, locus YOR316C, strain cot1, active compounds read low",0.985
same,normalized growth,"S. cerevisiae deletion strains, locus YPL051W, strain arl3, active compounds read low",1.02
same,normalized growth,"S. cerevisiae deletion strains, locus YPL055C, strain LGE1, active compounds read low",1.01
same,normalized growth,"S. cerevisiae deletion strains, locus YPL078C, strain atp4, active compounds read low",1.02
same,normalized growth,"S. cerevisiae deletion strains, locus YPL106C, strain sse1, active compounds read low",0.998
same,normalized growth,"S. cerevisiae deletion strains, locus YPL240C, strain hsp82, active compounds read low",1.01
same,normalized growth,"S. cerevisiae deletion strains, locus YPL241C, strain CIN2, active compounds read low",1
same,normalized growth,"S. cerevisiae deletion strains, locus YPL256C, strain CLN2, active compounds read low",0.948
same,normalized growth,"S. cerevisiae deletion strains, locus YPR119W, strain clb2, active compounds read low",0.99
same,normalized growth,"S. cerevisiae deletion strains, locus YPR141C, strain kar3, active compounds read low",0.985
same,normalized growth,"S. cerevisiae deletion strains, locus YPR163C, strain tif3, active compounds read low",0.99
same,normalized growth,"S. cerevisiae deletion strains, locus YPR167C, strain met16, active compounds read low",0.989
same,normalized growth,"S. cerevisiae deletion strains, strain wtn01, active compounds read low",0.989
same,normalized growth,"S. cerevisiae strains, strain wild type, active compounds read low",1.01

# — PubChem BioAssay AID1159580 (chemical genetic matrix, 2015)
